The list is not random: actives were taken first. Their share in the collection is about 21%.
AMA1 RON2 block: inhibitors of Plasmodium falciparum AMA1-RON2 interaction | AlphaScreen AMA1-biotinylated RON2 peptide binding | Potency, µM (top dose mostly 58.2 µM), actives largely listed as inhibitors | 360,000 tested, 0.2% active | AID 720542; note: nearly all actives have a fitted effect of over 45% in size
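AMA1 (3D7) with his tag at 25 nM final met compounds first, then biotinylated RON2 peptide at 25 nM; detection used donor plus acceptor beads, 10 µg/mL apiece, read by AlphaScreen after 30 min at room temperature.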
HCV inhibitor: blocks hepatitis C virus | Potency, µM (series often up to 41.8 µM), most hits filed as inhibitors | 340,000 tested, 3.4% active | Huh7.5.1 HCVcc-Cre infection, luciferase reporter, 44 h
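Antiviral activity was scored by luciferase reporter output from cells infected with HCVcc-Cre (~0.5 moi) in presence of compound, 44 h infection period, cells seeded 1,000/well 4 h prior.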
Pf growth 96h: inhibits malaria parasite growth, 96 h. P. falciparum luciferase reporter growth, 96 h. 320,000 tested, 6.9% active. Potency, µM (highest dose often 28.7 µM), actives largely listed as inhibitors
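Two parasite generations (96 h, 37 C, 5% CO2) of compound exposure in infected erythrocytes (0.05% parasitemia, 2% hematocrit). Luciferase-reporter P. falciparum; decreased luminescence indicates inhibited growth, aimed at apicoplast-acting delayed death.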
Pf growth 48h: inhibits P. falciparum growth in the first generation, 48 h. P. falciparum luciferase growth in erythrocytes, 48 h. Potency, µM (doses to about 28.7 µM), most hits filed as inhibitors. 310,000 tested, 5.9% active
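In quantitative HTS format, infected erythrocytes bearing luciferase-reporter parasites were treated for a single generation at 37 C. Luminescence after adding detection reagent served as the growth measure.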
CHX counter: affects cycloheximide protein synthesis inhibition readout, counter-screen; cell reporter, cycloheximide protein synthesis inhibition counterscreen; max response, %; 300,000 tested, 12% active; in the data active = max response mostly above about 13%, no sharp cut-off; inactive = mostly below about 14%; note: read at 38.3 µM for the half of the compounds with a filed dose
Shiga inhibitor: blocks Shiga toxin action in Vero cells; Vero cells, Shiga toxin protein synthesis inhibition reporter; inhibition, % at 38.7 µM; 290,000 tested, 9.2% active; in the data active = inhibition mostly above about 28%, no sharp cut-off; inactive = mostly below about 43%
Each line names hits and unclear results; the compound was inactive in the other large screens. Unless noted, calls come from the whole dose curve; as a rule, active = well fitted curve in the direction sought with a large enough effect; inconclusive = small, poorly fitted or top-dose-only effect, or another doubt; inactive = no such curve, though single readings can be large; an effect the other way counts as inactive or inconclusive.

Cc1nn(C)c2ncc(C(N)=O)c(Oc3ccc(Cl)cc3)c12	none
CCN1CCN(Cc2ccc(NC(=O)c3cc(NC(=O)c4cc(C)on4)cc(OC)c3)cc2C(F)(F)F)CC1	HCV inhibitor inconclusive, Pf growth 96h 0.52µM, Pf growth 48h inconclusive
Cc1cc(C)nc(N/N=C/C2=C(N3CCOCC3)C(=C\c3ccc(Cl)cc3)/CC2)n1	HCV inhibitor inconclusive, Pf growth 48h inconclusive
Cc1ccsc1/C=N/NC(=O)C(O)c1ccccc1 (stereo not given)	CHX counter 9.6
Cc1ccc(O)c(NC(=O)c2cc(-c3ccccc3Cl)on2)c1	Pf growth 96h inconclusive, Pf growth 48h inconclusive, CHX counter 34, Shiga inhibitor 78
COc1cccc(N(CC(=O)Nc2cccc(C(C)=O)c2)S(C)(=O)=O)c1	Pf growth 48h inconclusive (no result: Pf growth 96h)
COc1ccc(NS(=O)(=O)c2ccc(N3CCOCC3)c(N)c2)cc1	HCV inhibitor 6.3µM (no result: CHX counter, Shiga inhibitor)
COc1ccc(CC(=O)N2CCN(c3ccccc3F)CC2)cc1OC	HCV inhibitor 11µM
Nc1c(C(=O)NC2CCCC2)c2nc3ccccc3nc2n1N	CHX counter 71, Shiga inhibitor 43
COc1ccc(CNC(=O)COC(=O)CN2C(=O)NC3(CCCC3)C2=O)cc1	Pf growth 48h inconclusive (no result: CHX counter, Shiga inhibitor)
CCCCNC(=O)C[C@@H]1C[C@@]2(C(=O)OCC)CCC=C2N(Cc2ccc(Cl)cc2Cl)C1=O	none (no result: HCV inhibitor, Pf growth 96h, Pf growth 48h, CHX counter, Shiga inhibitor)
CNc1cncc(-c2ccc(OC)cc2)n1	none (no result: HCV inhibitor, Pf growth 96h, Pf growth 48h, CHX counter, Shiga inhibitor)
Cc1ncc(CO)c2c1Oc1nc(-c3ccccc3)nc(SCC(=O)Nc3cccc(O)c3)c1C2	HCV inhibitor inconclusive, Pf growth 48h 9.3µM
COc1ccc(CCNC(=O)c2cnccn2)cc1	Pf growth 96h inconclusive (no result: Pf growth 48h)
CCN(CC)CC(O)Cn1c(-c2cccc(Cl)c2)nc2cc(C)c(C)cc21 (stereo not given)	CHX counter 24, Shiga inhibitor 45
CCSc1ccc(-c2nn(-c3ccccc3)cc2/C=C(/C#N)C(=O)NC)cc1	none
COc1ccccc1-c1cn[nH]c1-c1ccc(O)cc1O	HCV inhibitor inconclusive, Pf growth 96h inconclusive, Pf growth 48h inconclusive
COc1ccccc1NC(=O)Cc1csc(NC(=S)Nc2ccccc2)n1	HCV inhibitor 13µM
COC(=O)c1ccccc1NC(=O)c1cc(-c2cccs2)on1	none
CN(C)c1ccc(-c2nc3cc(N)ccc3o2)cc1	CHX counter 14
C/C(Cc1ccccc1)=N\NC(=O)c1cccnc1	none
COc1ccc(N2CCC(CNC(=S)Nc3c(C)cc(C)cc3C)C2)cc1 (stereo not given)	HCV inhibitor inconclusive, Pf growth 96h inconclusive, Pf growth 48h 12µM
Cc1ccc(-c2cc(C(=O)N3CCCC3)c3ccccc3n2)s1	Pf growth 96h inconclusive, CHX counter 20, Shiga inhibitor 52
CCCCC(=O)Nc1ccc2c(c1)nc(CCNC(=O)c1ccco1)n2C	CHX counter 15
CO[C@H](C(=O)[C@@H](O)[C@@H](C)O)C1Cc2cc3cc(O[C@H]4C[C@@H](O[C@H]5C[C@@H](O)[C@H](O)[C@@H](C)O5)[C@@H](O)[C@@H](C)O4)c(C)c(O)c3c(O)c2C(=O)[C@H]1O[C@H]1C[C@@H](O[C@H]2C[C@@H](O[C@H]3C[C@](C)(O)[C@H](O)[C@@H](C)O3)[C@H](O)[C@@H](C)O2)[C@H](O)[C@@H](C)O1 (stereo not given in full)	Pf growth 96h 0.034µM, Pf growth 48h 0.048µM (no result: AMA1 RON2 block, HCV inhibitor, CHX counter, Shiga inhibitor)
CC(O)CNc1nc(N)[nH]c(=O)c1N=Nc1ccccc1 (stereo not given)	none (no result: Pf growth 96h, Pf growth 48h, CHX counter, Shiga inhibitor)
O=C(O)CCC(=O)N1N=C(c2c(-c3ccccc3)c3cc(Cl)ccc3[nH]c2=O)CC1c1cccs1 (stereo not given)	Pf growth 96h inconclusive
Cn1c(CC(=O)Nc2ccccc2F)nnc1SCC(=O)N1CCOCC1	CHX counter 30
CC1CCC/C(=C\Nc2ccc(C(=O)O)cc2)C1=O (stereo not given)	Pf growth 96h inconclusive, CHX counter 36.6, Shiga inhibitor 54.6
CCC(CC)C(=O)N(C)c1c(C)nc2c(OCCOc3ccc(F)cc3)cccn12	none (no result: HCV inhibitor, Pf growth 96h, Pf growth 48h, CHX counter, Shiga inhibitor)
COc1ccccc1CN1CCNC(=O)C1CC(=O)N(C)C1CCOCC1 (stereo not given)	none (no result: HCV inhibitor, Pf growth 96h, Pf growth 48h, CHX counter, Shiga inhibitor)
COc1ccc(Br)cc1C(C[N+](=O)[O-])c1c(N)n(C)c(=O)n(C)c1=O (stereo not given)	HCV inhibitor 3.98µM, Pf growth 96h inconclusive, Pf growth 48h 3.7µM
CSc1ccccc1OCc1cc(C(=O)NCc2cccc(C)n2)no1	HCV inhibitor inconclusive, Pf growth 96h 4.1µM, CHX counter 80, Shiga inhibitor 99
O=C(/C=C/c1ccc2ccccc2n1)N1CCN(S(=O)(=O)c2ccc(F)cc2)CC1	Pf growth 96h 10µM, Pf growth 48h inconclusive

Screens: PubChem BioAssay, National Center for Advancing Translational Sciences (NCATS)
